The results in this text go back to PubChem BioAssay (NCI).

“And” between values parts separate entries of the source, which are not always exact repeats. Equal values may be shown once. The panel holds about 83,000 compounds, 20% with a hit somewhere; the sample as a whole holds those more often.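 For each line, cells grew in 96-well plates with the test compound present at a single concentration for 48 hours.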 Unmarked numbers belong to inactive results. The source made the active and inactive calls. Rule for the calls: active = growth percent below 10; inactive = the rest.

The first assay deals with MDA-MB-231 breast. The assay can be described thus: NCI-60 one-dose screen, 48 h (100 = growth as untreated, 0 = no growth, -100 = all killed). The settings on record: 10 µM unless noted.
For the compound `COc1ccc(NC2=C(I)C(=O)C(C)=C(C)C2=O)cc1`, the growth was -8.44% (active).

Take `CC(=O)Nc1cccc(-n2c(COc3ccc(Br)cc3)nc3ccccc32)c1`: the growth was 80% and 102%.

As for `CCCSc1nnc(-c2sc3nc4ccccc4n3c2C)o1`, the growth is 108%.

Consider `COc1cc(/C=N/NC(=O)c2ccc(OCc3nc4ccc(C)cc4[nH]3)cc2)cc(OC)c1OC`, for which the growth is 87.8%.

Regarding `COc1cc(CNC(=O)C[C@H](C)CCC=C(C)C)ccc1OCc1cn(-c2ccccc2Cl)nn1`, the growth is 72.6%.

`Cc1ccc(C(=O)Nc2cc(-n3ccnc3)cc(C(F)(F)F)c2)cc1-n1cc(-c2cnc3cccnn23)nn1`: the growth was 31.5%.

Consider `O=C(Nc1ccc(Cl)c(C(F)(F)F)c1)N1CCN(c2cc(-c3cn(-c4ccccc4)nc3-c3cccc(O)c3)ccn2)CC1`, for which the growth was -48.6% (active).

For `FC(F)(F)CN1CCN(CCn2c(C(F)(F)F)cc3c(Cl)ncnc32)CC1`, the growth is -35.6% (active).

On to `Nc1nnc(-c2cncc(Br)c2)c(-c2c[nH]c3ccc(Br)cc23)n1`, for which the growth was 48.7%.

Regarding `Nc1cc(-c2c[nH]c3ccc(Cl)cc23)nc2cc(-c3c[nH]c4ccccc34)nn12`, the growth is -79.2% (active).

Regarding `CN(C)CCOc1ccc(C(=O)C2[C@H](c3ccc(Cl)cc3)[C@@H](c3ccccc3)NC23C(=O)Nc2ccc(Cl)cc23)cc1` (some centres not stated), the growth is -93.6% (active).

In the case of `O=C(NNC(=S)NC(=O)c1ccccc1)c1ccc(OCc2nc3ccc(Cl)cc3[nH]2)cc1`, the growth was -71.2% (active).

Take `O=C(c1ccc(Cl)cc1)C1[C@H](c2ccccc2Cl)[C@@H](c2ccccc2)NC12C(=O)Nc1ccc(Br)cc12` (some centres not stated): the growth was -95.4% (active).

`COc1ccc(CCC2NCCc3c(Br)c4c(c(OC)c32)OCO4)cc1` (configuration not stated): the growth was 10.9%.

Regarding `O=C(Nc1ccc(Br)cc1)Nc1ccc(-c2ccc3c(c2)NC(=O)/C3=C\c2ccc[nH]2)cc1`, the growth is 66.3%.

With `O=C(Nc1ccc(S(=O)(=O)N2CCCCC2)cc1)C(Cl)Cl`, the growth is 109%.

On to `O=C(N/N=C/c1ccc(Br)o1)c1[nH]c2ccc(Br)cc2c1-c1ccccc1`, for which the growth is -73.4% (active).

As for `COc1cc(/C=C/C(=O)c2ccc(S(=O)(=O)NCCNc3nc(N(C)C)nc(N4CCOCC4)n3)cc2)cc(OC)c1OC`, the growth was -82% (active).

In the case of `CCCCNC(=S)Nc1ccc(OCc2nc3ccc(Cl)cc3[nH]2)cc1`, the growth is 10.5%.

As to `COc1ccc(-c2cc(C(=O)N=Nc3c(O)[nH]c4ccc(Cl)cc34)c3ccccc3n2)cc1OC`, the growth is 90.9%.

In the case of `NS(=O)(=O)c1cccc(Nc2nc(SCC(=O)c3ccc(F)cc3)nc3ccccc23)c1`, the growth is 7.12% (active).

In the case of `COc1ccc2[nH]c(O)c(N=Nc3nc(-c4ccccc4)cs3)c2c1`, the growth is 60.1%.

For `COc1ccc(OC)c(Cn2cc(C#N)c(N)c2C(=O)c2ccc(Br)cc2)c1`, the growth is 60.7%.

As for `CC1=C(C)C(=O)C(N2CCSCC2)=CC1=O`, the growth is 86%.

With `N#Cc1c(-c2ccc(F)cc2)nc(SCc2ccc(F)cc2)nc1N1CCNCC1`, the growth was -93.6% (active).

For `COc1ccc2[nH]cc(-c3cc4nc(-c5cn(C)c6ncccc56)cc(N)n4n3)c2c1`, the growth was -58.4% (active).

For `O=C1Nc2ccccc2/C1=C\c1ccc(OCC(=O)c2ccc(Br)cc2)cc1`, the growth was 82.2%.

On to `Nc1nn2c(-c3cc4ccccc4oc3=O)ccnc2c1N=Nc1ccccc1`, for which the growth is -34.8% (active).

`O=c1c(-c2nc(-c3ccccc3)c(-c3ccccc3)[nH]2)coc2ccc(F)cc12`: the growth was 64%.

For the compound `Cc1ccccc1Nc1nnc(-c2c[nH]c3ccccc23)o1`, the growth was 26.9%.

As for `O=CNc1cccc(-n2cnc3cc(-c4ccc(O)cc4)ccc32)c1`, the growth was 55.3%.

For `CC1(C)CC(=O)C2=C(C1)OC(N)=C(c1nc3ccccc3[nH]1)C2c1ccc(Cl)cc1` (configuration not stated), the growth was 79.1% and 105%.

As to `CN1C(=O)/C(=C\C(=O)c2cc3ccccc3oc2=O)c2ccccc21`, the growth is 58.7%.

`Cc1ccc(C2CC(c3ccc(NC(=S)Nc4ccccc4)cc3)=NN2c2ccc(S(N)(=O)=O)cc2)cc1` (configuration not stated): the growth was 15.2%.

On to `COc1cc(CNC(=O)[C@]23CCC(C)(C)CC2C2=CCC4[C@@]5(C)CCC(OC(C)=O)C(C)(C)C5CC[C@@]4(C)[C@]2(C)CC3)ccc1OCc1cn(-c2ccc(Cl)cc2Cl)nn1` (some centres not stated), for which the growth was 88.8%.

With `Nc1ccc(-c2ccc3ncnc(N4CCc5cc(F)c(Cl)cc54)c3c2)cn1`, the growth is 18.4%.

A further assay has as its system RXF 393 renal. The assay is described as above. The settings on record: 10 µM unless noted.
For the compound `COc1ccc(NC2=C(I)C(=O)C(C)=C(C)C2=O)cc1`, the growth was 58.6%.

Consider `CC(=O)Nc1cccc(-n2c(COc3ccc(Br)cc3)nc3ccccc32)c1`, for which the growth was 82.4% and 106%.

In the case of `CCCSc1nnc(-c2sc3nc4ccccc4n3c2C)o1`, the growth is 87.3%.

Consider `COc1cc(/C=N/NC(=O)c2ccc(OCc3nc4ccc(C)cc4[nH]3)cc2)cc(OC)c1OC`, for which the growth was 39.6%.

In the case of `COc1cc(CNC(=O)C[C@H](C)CCC=C(C)C)ccc1OCc1cn(-c2ccccc2Cl)nn1`, the growth was 72.6%.

Turning to `Cc1ccc(C(=O)Nc2cc(-n3ccnc3)cc(C(F)(F)F)c2)cc1-n1cc(-c2cnc3cccnn23)nn1`, the growth was 94.8%.

Take `O=C(Nc1ccc(Cl)c(C(F)(F)F)c1)N1CCN(c2cc(-c3cn(-c4ccccc4)nc3-c3cccc(O)c3)ccn2)CC1`: the growth is -35.4% (active).

As for `FC(F)(F)CN1CCN(CCn2c(C(F)(F)F)cc3c(Cl)ncnc32)CC1`, the growth is 59.7%.

For the compound `Nc1nnc(-c2cncc(Br)c2)c(-c2c[nH]c3ccc(Br)cc23)n1`, the growth is 55.6%.

For the compound `Nc1cc(-c2c[nH]c3ccc(Cl)cc23)nc2cc(-c3c[nH]c4ccccc34)nn12`, the growth was -21.5% (active).

With `CN(C)CCOc1ccc(C(=O)C2[C@H](c3ccc(Cl)cc3)[C@@H](c3ccccc3)NC23C(=O)Nc2ccc(Cl)cc23)cc1` (some centres not stated), the growth was -92% (active).

Turning to `O=C(NNC(=S)NC(=O)c1ccccc1)c1ccc(OCc2nc3ccc(Cl)cc3[nH]2)cc1`, the growth was -56.7% (active).

With `O=C(c1ccc(Cl)cc1)C1[C@H](c2ccccc2Cl)[C@@H](c2ccccc2)NC12C(=O)Nc1ccc(Br)cc12` (some centres not stated), the growth is -93.5% (active).

On to `COc1ccc(CCC2NCCc3c(Br)c4c(c(OC)c32)OCO4)cc1` (configuration not stated), for which the growth is -17.3% (active).

Consider `O=C(Nc1ccc(Br)cc1)Nc1ccc(-c2ccc3c(c2)NC(=O)/C3=C\c2ccc[nH]2)cc1`, for which the growth was 25.3%.

With `O=C(Nc1ccc(S(=O)(=O)N2CCCCC2)cc1)C(Cl)Cl`, the growth is 115%.

As to `O=C(N/N=C/c1ccc(Br)o1)c1[nH]c2ccc(Br)cc2c1-c1ccccc1`, the growth was -43.2% (active).

Take `COc1cc(/C=C/C(=O)c2ccc(S(=O)(=O)NCCNc3nc(N(C)C)nc(N4CCOCC4)n3)cc2)cc(OC)c1OC`: the growth was -100% (active).

Turning to `CCCCNC(=S)Nc1ccc(OCc2nc3ccc(Cl)cc3[nH]2)cc1`, the growth was -1.67% (active).

With `COc1ccc(-c2cc(C(=O)N=Nc3c(O)[nH]c4ccc(Cl)cc34)c3ccccc3n2)cc1OC`, the growth is 104%.

Turning to `NS(=O)(=O)c1cccc(Nc2nc(SCC(=O)c3ccc(F)cc3)nc3ccccc23)c1`, the growth was 38.9%.

Turning to `COc1ccc2[nH]c(O)c(N=Nc3nc(-c4ccccc4)cs3)c2c1`, the growth is 4.35% (active).

For the compound `COc1ccc(OC)c(Cn2cc(C#N)c(N)c2C(=O)c2ccc(Br)cc2)c1`, the growth was 41.8%.

In the case of `CC1=C(C)C(=O)C(N2CCSCC2)=CC1=O`, the growth was 98.5%.

Regarding `N#Cc1c(-c2ccc(F)cc2)nc(SCc2ccc(F)cc2)nc1N1CCNCC1`, the growth was -64.7% (active).

Take `COc1ccc2[nH]cc(-c3cc4nc(-c5cn(C)c6ncccc56)cc(N)n4n3)c2c1`: the growth was -62.3% (active).

Consider `O=C1Nc2ccccc2/C1=C\c1ccc(OCC(=O)c2ccc(Br)cc2)cc1`, for which the growth is 67.6%.

Regarding `Nc1nn2c(-c3cc4ccccc4oc3=O)ccnc2c1N=Nc1ccccc1`, the growth is 2.06% (active).

On to `O=c1c(-c2nc(-c3ccccc3)c(-c3ccccc3)[nH]2)coc2ccc(F)cc12`, for which the growth was 92.3%.

Take `Cc1ccccc1Nc1nnc(-c2c[nH]c3ccccc23)o1`: the growth was -4.44% (active).

Consider `O=CNc1cccc(-n2cnc3cc(-c4ccc(O)cc4)ccc32)c1`, for which the growth is 11%.

For the compound `CC1(C)CC(=O)C2=C(C1)OC(N)=C(c1nc3ccccc3[nH]1)C2c1ccc(Cl)cc1` (configuration not stated), the growth was 55% and 106%.

In the case of `CN1C(=O)/C(=C\C(=O)c2cc3ccccc3oc2=O)c2ccccc21`, the growth is 30.5%.

Take `Cc1ccc(C2CC(c3ccc(NC(=S)Nc4ccccc4)cc3)=NN2c2ccc(S(N)(=O)=O)cc2)cc1` (configuration not stated): the growth was -16.1% (active).

As for `COc1cc(CNC(=O)[C@]23CCC(C)(C)CC2C2=CCC4[C@@]5(C)CCC(OC(C)=O)C(C)(C)C5CC[C@@]4(C)[C@]2(C)CC3)ccc1OCc1cn(-c2ccc(Cl)cc2Cl)nn1` (some centres not stated), the growth is 116%.

Regarding `Nc1ccc(-c2ccc3ncnc(N4CCc5cc(F)c(Cl)cc54)c3c2)cn1`, the growth was -19.2% (active).
